Assays:
Assay in all cases: growth AUC relative to DMSO control (median of replicates) (fraction); higher = more growth (less inhibition), active = hit call of the paper
Conditions in all cases: 20 µM; 24 h;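 active = AUC reduced over 20% with Padj below 0.05 in at least 2 of 3 replicates; inactive = otherwise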
Akkermansia muciniphila = test system: Akkermansia muciniphila
In short: (§1)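 OD600 was recorded every hour for 24 h in anaerobic monocultures of gut bacteria kept at 37 °C in mGAM, seeded at OD600 0.05 and given 20 µM compound in 1% DMSO. The area under each growth curve was scaled to the plate median of solvent-only wells, or to row and column medians for the industrial chemical plate. Before this step, the minimum OD was set to 0. Reported values are medians of three biological replicates run on separate days.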

Bacteroides caccae = test system: Bacteroides caccae
In short: as §1

Bacteroides clarus = test system: Bacteroides clarus
In short: as §1

Bacteroides dorei = test system: Bacteroides dorei
In short: as §1

Bacteroides stercoris = test system: Bacteroides stercoris
In short: as §1

[1] = test system: Bacteroides thetaiotaomicron
In short: as §1

Bacteroides uniformis = test system: Bacteroides uniformis
In short: as §1

[2] = test system: Bifidobacterium longum subsp. longum
In short: as §1

Clostridium difficile = test system: Clostridium difficile
In short: as §1

Collinsella aerofaciens = test system: Collinsella aerofaciens
In short: as §1

Coprococcus comes = test system: Coprococcus comes
In short: as §1

Escherichia coli ED1a = test system: Escherichia coli ED1a
In short: as §1

Escherichia coli IAI1 = test system: Escherichia coli IAI1
In short: as §1

Eubacterium rectale = test system: Eubacterium rectale
In short: as §1

[3] = test system: Fusobacterium nucleatum subsp. animalis
In short: as §1

Lactobacillus gasseri = test system: Lactobacillus gasseri
In short: as §1

Lactobacillus paracasei = test system: Lactobacillus paracasei
In short: as §1

Odoribacter splanchnicus = test system: Odoribacter splanchnicus
In short: as §1

[4] = test system: Parabacteroides distasonis
In short: as §1

Parabacteroides merdae = test system: Parabacteroides merdae
In short: as §1

Measured: growth AUC

CCOC(=O)c1nc(C(Cl)(Cl)Cl)n(-c2ccc(Cl)cc2Cl)n1
inactive: Akkermansia muciniphila 0.908 | Bacteroides caccae 1 | Bacteroides clarus 1 | Bacteroides dorei 0.99 | Bacteroides stercoris 0.861 | [1] 0.966 | Bacteroides uniformis 0.968 | [2] 0.983 | Clostridium difficile 0.983 | Collinsella aerofaciens 0.952 | Coprococcus comes 0.946 | Escherichia coli ED1a 1 | Escherichia coli IAI1 1.01 | Eubacterium rectale 0.961 | [3] 0.995 | Lactobacillus gasseri 1.02 | Lactobacillus paracasei 1 | Odoribacter splanchnicus 1 | [4] 0.899 | Parabacteroides merdae 0.965

FC(F)(F)C(=NOCC1OCCO1)c1ccc(Cl)cc1
inactive: Akkermansia muciniphila 1.16 | Bacteroides caccae 0.948 | Bacteroides clarus 1.05 | Bacteroides dorei 0.969 | Bacteroides stercoris 1.34 | [1] 0.991 | Bacteroides uniformis 0.941 | [2] 0.988 | Clostridium difficile 0.904 | Collinsella aerofaciens 0.976 | Coprococcus comes 1.02 | Escherichia coli ED1a 1.01 | Escherichia coli IAI1 1.04 | Eubacterium rectale 1.06 | [3] 1.08 | Lactobacillus gasseri 1.01 | Lactobacillus paracasei 1.07 | Odoribacter splanchnicus 1.04 | [4] 1 | Parabacteroides merdae 1.03

Cn1cc(C(=O)Nc2ccc(F)cc2-c2ccc(Cl)c(Cl)c2)c(C(F)F)n1
active: [4] 0.741
inactive: Akkermansia muciniphila 0.929 | Bacteroides caccae 0.901 | Bacteroides clarus 0.849 | Bacteroides dorei 0.949 | Bacteroides stercoris 0.826 | [1] 0.872 | Bacteroides uniformis 0.911 | [2] 0.991 | Clostridium difficile 0.983 | Collinsella aerofaciens 0.991 | Coprococcus comes 0.921 | Escherichia coli ED1a 1.01 | Escherichia coli IAI1 0.997 | Eubacterium rectale 0.953 | [3] 0.944 | Lactobacillus gasseri 0.881 | Lactobacillus paracasei 0.968 | Odoribacter splanchnicus 0.865 | Parabacteroides merdae 0.892

Cc1cccc(C)c1N(CCSCC(O)C(=O)[O-])C(=O)CO.[Na+] (stereo not given)
inactive: Akkermansia muciniphila 1.15 | Bacteroides caccae 0.993 | Bacteroides clarus 1.02 | Bacteroides dorei 0.907 | Bacteroides stercoris 1.01 | [1] 0.98 | Bacteroides uniformis 1.01 | [2] 1.05 | Clostridium difficile 0.992 | Collinsella aerofaciens 0.913 | Coprococcus comes 1.04 | Escherichia coli ED1a 0.977 | Escherichia coli IAI1 0.97 | Eubacterium rectale 1.07 | [3] 0.984 | Lactobacillus gasseri 0.849 | Lactobacillus paracasei 0.95 | Odoribacter splanchnicus 1.01 | [4] 0.927 | Parabacteroides merdae 0.99

NC(=O)Cc1cccc2ccccc12
inactive: Akkermansia muciniphila 1.01 | Bacteroides caccae 1 | Bacteroides clarus 1.03 | Bacteroides dorei 0.988 | Bacteroides stercoris 1.15 | [1] 1.03 | Bacteroides uniformis 1.01 | [2] 0.977 | Clostridium difficile 1.01 | Collinsella aerofaciens 0.981 | Coprococcus comes 1.04 | Escherichia coli ED1a 0.99 | Escherichia coli IAI1 1.01 | Eubacterium rectale 0.994 | [3] 1.06 | Lactobacillus gasseri 1.04 | Lactobacillus paracasei 1.01 | Odoribacter splanchnicus 0.992 | [4] 1.01 | Parabacteroides merdae 1.01

CCc1nc2ncnn2c(N)c1CCCCCC(=O)O.Cl
inactive: Akkermansia muciniphila 1.06 | Bacteroides caccae 1.03 | Bacteroides clarus 1.07 | Bacteroides dorei 1.03 | Bacteroides stercoris 1.14 | [1] 0.988 | Bacteroides uniformis 1.02 | [2] 0.963 | Clostridium difficile 1.01 | Collinsella aerofaciens 0.996 | Coprococcus comes 1.03 | Escherichia coli ED1a 1.02 | Escherichia coli IAI1 1.04 | Eubacterium rectale 1.11 | [3] 1.14 | Lactobacillus gasseri 1.08 | Lactobacillus paracasei 0.977 | Odoribacter splanchnicus 1.04 | [4] 0.99 | Parabacteroides merdae 1.06

COC(=O)C(C)Oc1ccc(Cl)cc1Cl (stereo not given)
inactive: Akkermansia muciniphila 0.964 | Bacteroides caccae 1.05 | Bacteroides clarus 1 | Bacteroides dorei 1.05 | Bacteroides stercoris 0.849 | [1] 1.01 | Bacteroides uniformis 1.05 | [2] 1 | Clostridium difficile 1.03 | Collinsella aerofaciens 0.987 | Coprococcus comes 1.01 | Escherichia coli ED1a 1.01 | Escherichia coli IAI1 0.988 | Eubacterium rectale 1.14 | [3] 0.95 | Lactobacillus gasseri 0.991 | Lactobacillus paracasei 1.01 | Odoribacter splanchnicus 1.11 | [4] 0.996 | Parabacteroides merdae 1.01

COC(=O)c1ccccc1S(=O)(=O)NC(=O)Nc1nc(OC(F)F)cc(OC(F)F)n1
inactive: Akkermansia muciniphila 0.91 | Bacteroides caccae 1 | Bacteroides clarus 0.971 | Bacteroides dorei 0.997 | Bacteroides stercoris 0.988 | [1] 0.965 | Bacteroides uniformis 1.02 | [2] 1.03 | Clostridium difficile 0.993 | Collinsella aerofaciens 0.992 | Coprococcus comes 1 | Escherichia coli ED1a 1.02 | Escherichia coli IAI1 1.01 | Eubacterium rectale 0.964 | [3] 0.957 | Lactobacillus gasseri 1.19 | Lactobacillus paracasei 1.04 | Odoribacter splanchnicus 0.99 | [4] 1.04 | Parabacteroides merdae 1

O=C(O)Cc1cccc2ccccc12
inactive: Akkermansia muciniphila 0.984 | Bacteroides caccae 0.985 | Bacteroides clarus 0.969 | Bacteroides dorei 0.971 | Bacteroides stercoris 0.963 | [1] 1 | Bacteroides uniformis 1.04 | [2] 1.03 | Clostridium difficile 0.994 | Collinsella aerofaciens 0.968 | Coprococcus comes 0.941 | Escherichia coli ED1a 0.959 | Escherichia coli IAI1 0.991 | Eubacterium rectale 1.02 | [3] 1.01 | Lactobacillus gasseri 0.949 | Lactobacillus paracasei 1.02 | Odoribacter splanchnicus 0.953 | [4] 0.987 | Parabacteroides merdae 1.01

CC(C)(C)C(O)/C(=C\c1ccc(Cl)cc1)n1cncn1 (stereo not given)
inactive: Akkermansia muciniphila 1.05 | Bacteroides caccae 0.903 | Bacteroides clarus 0.987 | Bacteroides dorei 0.919 | Bacteroides stercoris 1.19 | [1] 0.958 | Bacteroides uniformis 0.973 | [2] 1.04 | Clostridium difficile 0.991 | Collinsella aerofaciens 0.969 | Coprococcus comes 1.03 | Escherichia coli ED1a 0.988 | Escherichia coli IAI1 1.03 | Eubacterium rectale 0.978 | [3] 0.987 | Lactobacillus gasseri 0.943 | Lactobacillus paracasei 1.05 | Odoribacter splanchnicus 0.976 | [4] 0.959 | Parabacteroides merdae 0.948

c1ccc2c(c1)-c1cccc3c1c-2cc1ccccc13
inactive: Akkermansia muciniphila 0.981 | Bacteroides caccae 1.05 | Bacteroides clarus 1.03 | Bacteroides dorei 1.04 | Bacteroides stercoris 1.08 | [1] 1.02 | Bacteroides uniformis 1.03 | [2] 1.06 | Clostridium difficile 1.02 | Collinsella aerofaciens 1.01 | Coprococcus comes 1.01 | Escherichia coli ED1a 0.985 | Escherichia coli IAI1 1.01 | Eubacterium rectale 1.03 | [3] 1.08 | Lactobacillus gasseri 1.02 | Lactobacillus paracasei 0.998 | Odoribacter splanchnicus 1.07 | [4] 1.31 | Parabacteroides merdae 1.05

CCCCOCCOC(=O)COc1nc(Cl)c(Cl)cc1Cl
inactive: Akkermansia muciniphila 1.02 | Bacteroides caccae 0.954 | Bacteroides clarus 0.956 | Bacteroides dorei 0.948 | Bacteroides stercoris 0.995 | [1] 0.963 | Bacteroides uniformis 0.928 | [2] 0.934 | Clostridium difficile 0.979 | Collinsella aerofaciens 0.977 | Coprococcus comes 0.982 | Escherichia coli ED1a 0.994 | Escherichia coli IAI1 0.973 | Eubacterium rectale 1.02 | [3] 0.984 | Lactobacillus gasseri 0.917 | Lactobacillus paracasei 0.962 | Odoribacter splanchnicus 1.09 | [4] 0.978 | Parabacteroides merdae 0.956

Cc1nc(C(F)(F)F)c(C(=O)Nc2c(Br)cc(OC(F)(F)F)cc2Br)s1
inactive: Akkermansia muciniphila 1.05 | Bacteroides caccae 0.984 | Bacteroides clarus 0.98 | Bacteroides dorei 0.946 | Bacteroides stercoris 1.06 | [1] 0.945 | Bacteroides uniformis 0.986 | [2] 1 | Clostridium difficile 1.03 | Collinsella aerofaciens 1.01 | Coprococcus comes 1.06 | Escherichia coli ED1a 1.02 | Escherichia coli IAI1 1.02 | Eubacterium rectale 0.852 | [3] 1.09 | Lactobacillus gasseri 1.15 | Lactobacillus paracasei 1.1 | Odoribacter splanchnicus 0.942 | [4] 0.944 | Parabacteroides merdae 1

Cc1cc(CC(C)CC(C)(C)C)n(O)c(=O)c1.NCCO (stereo not given)
inactive: Akkermansia muciniphila 1.22 | Bacteroides caccae 0.993 | Bacteroides clarus 0.982 | Bacteroides dorei 0.99 | Bacteroides stercoris 0.932 | [1] 0.999 | Bacteroides uniformis 1 | [2] 0.991 | Clostridium difficile 0.977 | Collinsella aerofaciens 0.933 | Coprococcus comes 0.995 | Escherichia coli ED1a 1.04 | Escherichia coli IAI1 1 | Eubacterium rectale 0.788 | [3] 1.02 | Lactobacillus gasseri 0.971 | Lactobacillus paracasei 1.01 | Odoribacter splanchnicus 0.997 | [4] 1 | Parabacteroides merdae 1.03

CCC([O-])=C1C(=O)CC(C(=O)[O-])CC1=O.[Ca+2] (stereo not given)
inactive: Akkermansia muciniphila 0.965 | Bacteroides caccae 1 | Bacteroides clarus 0.998 | Bacteroides dorei 0.996 | Bacteroides stercoris 1.1 | [1] 0.958 | Bacteroides uniformis 1.01 | [2] 1.03 | Clostridium difficile 1 | Collinsella aerofaciens 0.995 | Coprococcus comes 0.957 | Escherichia coli ED1a 1 | Escherichia coli IAI1 0.972 | Eubacterium rectale 1.13 | [3] 1.11 | Lactobacillus gasseri 1.06 | Lactobacillus paracasei 0.91 | Odoribacter splanchnicus 0.976 | [4] 0.993 | Parabacteroides merdae 0.996

CC(=O)Nc1cc(NS(=O)(=O)C(F)(F)F)c(C)cc1C
inactive: Akkermansia muciniphila 0.856 | Bacteroides caccae 1.04 | Bacteroides clarus 0.973 | Bacteroides dorei 1.02 | Bacteroides stercoris 0.886 | [1] 1.01 | Bacteroides uniformis 1.02 | [2] 0.92 | Clostridium difficile 1.08 | Collinsella aerofaciens 1.06 | Coprococcus comes 0.977 | Escherichia coli ED1a 0.978 | Escherichia coli IAI1 0.976 | Eubacterium rectale 0.947 | [3] 0.983 | Lactobacillus gasseri 1.12 | Lactobacillus paracasei 0.563 | Odoribacter splanchnicus 1.03 | [4] 1.05 | Parabacteroides merdae 0.966

From the supplement of paper PMC12669032
